Assay results: PubChem BioAssay (EPA / NIEHS)
Inconclusive results are not listed. Active and inactive are the calls of the source. How the source made its calls, unless noted: active means hit-call score of the fitted dose curve at least 0.9, where 1 is the maximum; inconclusive means response in the unintended direction; inactive means score below 0.9.

Assays:
[1] = target: human Peroxisome Proliferator-activated Receptor alpha (PPARa), PPARA (gene 5465) (UniProt Q07869); assay: ATG_PPARa_TRANS: Attagene TRANS-FACTORIAL HepG2 Assay for human Peroxisome Proliferator-activated Receptor alpha (PPARa) (AID 2283001);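 on AC50: potency for gain of reporter signal over DMSO so agonist or activator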
Sequence of human Peroxisome Proliferator-activated Receptor alpha (PPARa), PPARA (gene 5465) (Q07869 whole entry, looked up): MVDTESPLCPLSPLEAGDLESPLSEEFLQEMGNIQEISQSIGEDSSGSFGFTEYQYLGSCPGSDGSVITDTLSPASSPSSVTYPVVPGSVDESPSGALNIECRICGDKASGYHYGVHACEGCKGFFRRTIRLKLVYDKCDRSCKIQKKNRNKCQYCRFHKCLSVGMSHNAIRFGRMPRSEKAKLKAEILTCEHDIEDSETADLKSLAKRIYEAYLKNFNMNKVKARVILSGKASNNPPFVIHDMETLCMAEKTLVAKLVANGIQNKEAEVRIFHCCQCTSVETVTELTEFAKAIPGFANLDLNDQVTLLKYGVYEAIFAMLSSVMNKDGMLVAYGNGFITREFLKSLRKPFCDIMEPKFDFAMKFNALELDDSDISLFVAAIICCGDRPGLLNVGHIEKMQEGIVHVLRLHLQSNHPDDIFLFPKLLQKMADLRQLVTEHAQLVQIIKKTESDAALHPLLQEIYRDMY
Method in brief: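 Cells (HepG2) are transfected with multiple reporter transcription units, exposed to chemical for 24 h, then total RNA is reverse-transcribed and amplified. Labelled products are quantified by capillary electrophoresis; induction is referenced to DMSO.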

[2] = target: human Peroxisome Proliferator-activated Receptor delta (PPARd), PPARD (gene 5467) (UniProt Q03181); assay: ATG_PPARd_TRANS: Attagene TRANS-FACTORIAL HepG2 Assay for human Peroxisome Proliferator-activated Receptor delta (PPARd) (AID 2283002)
Sequence of human Peroxisome Proliferator-activated Receptor delta (PPARd), PPARD (gene 5467) (Q03181 whole entry, looked up, the tested form may be a part): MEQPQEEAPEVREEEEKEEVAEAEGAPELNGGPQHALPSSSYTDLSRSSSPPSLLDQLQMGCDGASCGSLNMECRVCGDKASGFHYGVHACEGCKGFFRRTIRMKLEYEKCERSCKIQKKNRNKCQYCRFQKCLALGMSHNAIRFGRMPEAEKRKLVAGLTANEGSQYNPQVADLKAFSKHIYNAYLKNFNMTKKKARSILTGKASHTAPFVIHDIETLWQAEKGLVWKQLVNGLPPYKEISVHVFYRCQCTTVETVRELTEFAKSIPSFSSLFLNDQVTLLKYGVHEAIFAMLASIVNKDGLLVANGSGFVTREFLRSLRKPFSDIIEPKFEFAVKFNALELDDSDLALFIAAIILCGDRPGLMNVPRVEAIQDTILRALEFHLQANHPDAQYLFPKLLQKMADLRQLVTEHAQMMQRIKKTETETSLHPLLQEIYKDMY
Method in brief: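 HepG2 cells transiently transfected with multiplexed GAL4-UAS reporter units and exogenous chimeric NR-Gal4 proteins; 24 h compound exposure. Reporter mRNA measured by RT-PCR, 6-FAM labelling, HpaI digestion and capillary electrophoresis; gain of signal versus DMSO.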

[3] = target: Peroxisome proliferator-activated receptor gamma (Homo sapiens) (UniProt P37231); assay: ATG_PPARg_TRANS: Attagene TRANS-FACTORIAL HepG2 Assay for human Peroxisome Proliferator-activated Receptor-gamma (PPARg) (AID 2283007)
Sequence of Peroxisome proliferator-activated receptor gamma (Homo sapiens) (P37231 whole entry, looked up, the tested form may be a part): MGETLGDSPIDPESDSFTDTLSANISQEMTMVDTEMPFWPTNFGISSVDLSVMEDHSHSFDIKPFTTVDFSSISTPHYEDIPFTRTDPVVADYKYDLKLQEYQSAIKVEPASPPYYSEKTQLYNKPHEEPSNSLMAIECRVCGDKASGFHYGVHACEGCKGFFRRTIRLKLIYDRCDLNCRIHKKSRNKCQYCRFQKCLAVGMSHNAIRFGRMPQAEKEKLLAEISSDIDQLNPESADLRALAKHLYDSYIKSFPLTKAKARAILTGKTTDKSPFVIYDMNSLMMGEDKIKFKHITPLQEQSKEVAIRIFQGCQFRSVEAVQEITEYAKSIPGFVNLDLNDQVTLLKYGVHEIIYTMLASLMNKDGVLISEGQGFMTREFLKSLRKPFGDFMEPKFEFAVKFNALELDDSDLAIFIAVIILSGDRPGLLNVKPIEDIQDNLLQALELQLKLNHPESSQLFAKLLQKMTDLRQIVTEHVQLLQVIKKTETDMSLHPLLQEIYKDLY
Method in brief: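 Liver-derived HepG2 cells expressing an exogenous NR-Gal4 chimera alongside GAL4-UAS reporter genes; 24 h exposure. Fluorescence of reporter RT-PCR products, separated by capillary electrophoresis, gives mRNA induction relative to DMSO.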

[4] = target: Nuclear receptor subfamily 1 group I member 2 (Homo sapiens) (UniProt O75469); assay: ATG_PXR_TRANS: Attagene TRANS-FACTORIAL HepG2 Assay for human Pregnane X Receptor (PXR) (AID 2283008)
Sequence of Nuclear receptor subfamily 1 group I member 2 (Homo sapiens) (O75469 whole entry, looked up, the tested form may be a part): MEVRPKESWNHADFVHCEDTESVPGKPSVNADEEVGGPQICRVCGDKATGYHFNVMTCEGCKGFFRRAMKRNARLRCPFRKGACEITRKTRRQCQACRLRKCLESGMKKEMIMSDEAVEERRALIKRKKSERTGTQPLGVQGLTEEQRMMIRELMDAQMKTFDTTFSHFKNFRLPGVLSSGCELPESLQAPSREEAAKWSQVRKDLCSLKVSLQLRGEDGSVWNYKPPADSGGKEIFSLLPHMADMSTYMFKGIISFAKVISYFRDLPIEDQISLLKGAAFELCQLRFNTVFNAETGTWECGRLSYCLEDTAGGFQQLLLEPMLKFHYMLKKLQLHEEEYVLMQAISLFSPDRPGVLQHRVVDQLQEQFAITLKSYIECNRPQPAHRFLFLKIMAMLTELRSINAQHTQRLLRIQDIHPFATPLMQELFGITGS
Method in brief: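 HepG2 transfected (FuGene 6) with GAL4-UAS reporter units + PXR-Gal4 chimera; dosed 24 h. Total RNA → oligo(dT) RT → PCR → 6-FAM primer extension → HpaI cut → CE. Gain-of-signal vs DMSO.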

[5] = target: human RAR-related Orphan Receptor beta (RORb), RORB (gene 6096) (UniProt Q92753); assay: ATG_RORb_TRANS: Attagene TRANS-FACTORIAL HepG2 Assay for human RAR-related Orphan Receptor beta (RORb) (AID 2283010)
Sequence of human RAR-related Orphan Receptor beta (RORb), RORB (gene 6096) (Q92753 whole entry, looked up, the tested form may be a part): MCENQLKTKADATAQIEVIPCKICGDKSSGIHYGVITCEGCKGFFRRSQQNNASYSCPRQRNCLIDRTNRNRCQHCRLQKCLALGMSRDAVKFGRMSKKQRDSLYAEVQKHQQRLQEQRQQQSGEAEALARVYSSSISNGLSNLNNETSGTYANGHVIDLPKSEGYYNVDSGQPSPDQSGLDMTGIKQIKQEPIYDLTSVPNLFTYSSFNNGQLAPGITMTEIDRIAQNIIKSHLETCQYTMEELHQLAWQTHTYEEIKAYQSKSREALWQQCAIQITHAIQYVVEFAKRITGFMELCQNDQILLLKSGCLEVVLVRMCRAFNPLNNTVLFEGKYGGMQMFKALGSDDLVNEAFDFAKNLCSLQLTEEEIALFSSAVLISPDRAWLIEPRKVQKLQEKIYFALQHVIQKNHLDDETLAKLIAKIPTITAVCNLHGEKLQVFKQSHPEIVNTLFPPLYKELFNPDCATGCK
Method in brief: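 Transfect HepG2 with multiple GAL4-UAS reporter transcription units; dose chemicals for 24 h; isolate RNA, reverse-transcribe and PCR-amplify reporter sequences; label, digest and resolve fragments by capillary electrophoresis; fit increases relative to DMSO.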

[6] = target: human RAR-related Orphan Receptor gamma (RORg), RORC (gene 6097) (UniProt P51449); assay: ATG_RORg_TRANS: Attagene TRANS-FACTORIAL HepG2 Assay for human RAR-related Orphan Receptor gamma (RORg) (AID 2283011);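 on AC50: potency for induction of reporter transcripts above DMSO so activators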
Sequence of human RAR-related Orphan Receptor gamma (RORg), RORC (gene 6097) (P51449 whole entry, looked up, the tested form may be a part): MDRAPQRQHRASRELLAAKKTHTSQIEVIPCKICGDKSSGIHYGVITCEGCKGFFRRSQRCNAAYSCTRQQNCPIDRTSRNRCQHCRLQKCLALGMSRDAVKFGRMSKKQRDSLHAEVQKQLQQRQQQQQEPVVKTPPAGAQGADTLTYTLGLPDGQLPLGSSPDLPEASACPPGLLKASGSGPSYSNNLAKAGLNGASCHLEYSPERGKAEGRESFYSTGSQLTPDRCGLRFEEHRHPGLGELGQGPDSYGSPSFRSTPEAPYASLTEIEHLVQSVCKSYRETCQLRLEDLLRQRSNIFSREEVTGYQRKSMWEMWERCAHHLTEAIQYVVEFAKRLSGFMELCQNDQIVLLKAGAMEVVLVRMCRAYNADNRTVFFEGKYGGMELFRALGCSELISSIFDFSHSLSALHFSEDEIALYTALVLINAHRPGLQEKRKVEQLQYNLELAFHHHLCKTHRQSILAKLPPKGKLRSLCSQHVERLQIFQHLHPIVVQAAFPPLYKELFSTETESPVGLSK
Method in brief: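 Chimeric RORg-Gal4 transactivation in transfected HepG2; 24 h exposure; RT-PCR/capillary electrophoresis readout of reporter mRNA, DMSO baseline.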

[7] = target: human Retinoic Acid Receptor gamma (RARg), RARG (gene 5916) (UniProt P13631); assay: ATG_RARg_TRANS: Attagene TRANS-FACTORIAL HepG2 Assay for human Retinoic Acid Receptor gamma (RARg) (AID 2283009)
Sequence of human Retinoic Acid Receptor gamma (RARg), RARG (gene 5916) (P13631 whole entry, looked up, the tested form may be a part): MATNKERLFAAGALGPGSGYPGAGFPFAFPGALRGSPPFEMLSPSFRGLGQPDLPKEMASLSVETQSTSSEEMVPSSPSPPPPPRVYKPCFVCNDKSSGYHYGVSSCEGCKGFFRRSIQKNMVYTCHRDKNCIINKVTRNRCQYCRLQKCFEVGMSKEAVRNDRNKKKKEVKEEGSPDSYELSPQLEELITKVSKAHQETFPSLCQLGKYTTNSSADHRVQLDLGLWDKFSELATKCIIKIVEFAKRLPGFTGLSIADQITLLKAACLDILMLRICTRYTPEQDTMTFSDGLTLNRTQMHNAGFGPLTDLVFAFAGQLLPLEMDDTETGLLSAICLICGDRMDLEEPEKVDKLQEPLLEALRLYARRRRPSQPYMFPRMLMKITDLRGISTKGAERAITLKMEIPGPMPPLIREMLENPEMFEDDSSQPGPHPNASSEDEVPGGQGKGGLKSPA
Method in brief: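 TRANS format measured activity of exogenous NR-GAL4 fusion (RARg) in transfected HepG2 liver cells after 24 h dosing. Induced reporter RNA was detected by RT-PCR/capillary electrophoresis fluorescence, analysed in the positive direction against DMSO.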

[8] = read-out: Intercellular Adhesion Molecule 1 (ICAM1), ICAM1 (gene 3383); assay: BSK_3C_ICAM1: BioMAP Diversity Plus: 3C Assay for Intercellular Adhesion Molecule 1 (ICAM1) Biomarker Activity (AID 2283003; active means hit-call score of the fitted dose curve at least 0.9, where 1 is the maximum; inactive means score below 0.9); conditions: primary human endothelial cells (HUVEC); actives raise or lower the signal
Method in brief: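 Chemicals are dosed onto primary human umbilical vein endothelium (3C system). After 24 h, ICAM-1 is measured by ELISA, and responses are fitted bidirectionally relative to DMSO.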

[9] = BSK_3C_Proliferation: Cell Proliferation Assessment in the BioMAP Diversity Plus: 3C Assay (AID 2283006; active means hit-call score of the fitted dose curve at least 0.9, where 1 is the maximum; inactive means score below 0.9); conditions: primary human endothelial cells (HUVEC)
Method in brief: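 Cells (human umbilical vein endothelial, sub-confluent) receive test chemical; after 48 h they are fixed in 10% trichloroacetic acid, stained with 0.1% SRB and read at 560 nm. Activity is referenced to DMSO, fitting increases and decreases.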

Measured: AC50

Cc1cccc(Nc2ccccc2C(=O)O)c1C
inactive: [4]
active: [1] 14.5 µM | [2] 77.8 µM | [3] 12.6 µM

C[C@H]1C[C@H]2[C@@H]3CCC4=CC(=O)C=C[C@]4(C)[C@@]3(F)[C@@H](O)C[C@]2(C)[C@@]1(O)C(=O)COP(=O)(O)O
inactive: [1] | [2] | [3] | [4]

C=CC(C)(CCC=C(C)C)OC=O (centres undefined)
not listed: [7] | [8] | [9]
inactive: all other assays above

Cc1ccccc1C=O
inactive: [1] | [2] | [3] | [5]
active: [4] 20.9 µM

NC(=O)Nc1ccc(Cl)cc1
inactive: [1] | [2] | [3] | [4] | [5]

CCCCNC(=O)NS(=O)(=O)c1ccc(C)cc1
inactive: [1] | [2] | [3] | [4] | [5]

Cc1ccc(S)cc1
active: [3] 22.8 µM
inactive: [1] | [2] | [4]

O=C(O)c1snc(Cl)c1Cl
active: [3] 25.3 µM
inactive: [1] | [2] | [4]

NNc1nc(-c2ccc(N)cc2)cs1
inactive: [1] | [2] | [3] | [4] | [5]

c1ccc2[nH]ccc2c1
inactive: [1] | [2] | [3] | [4] | [5]

CC(C)=CCO
not listed: [7] | [8] | [9]
inactive: all other assays above

CCCCOCCOCCSC#N
inactive: [1] | [2]
active: [3] 19.8 µM | [4] 3.36 µM

CCCCCCCCCCCCCOS(=O)(=O)O
inactive: [2] | [4]
active: [1] 3.35 µM | [3] 12 µM

CCN(CC)c1ccc(C(=C2C=CC(=[N+](CC)CC)C=C2)c2ccc(S(=O)(=O)O)cc2S(=O)(=O)[O-])cc1
not listed: [7] | [8] | [9]
inactive: all other assays above

C=C(C)C(=O)OCc1ccccc1
inactive: [1] | [2] | [3] | [4]

CCCC/C=C\CCCCCCCCCC=O
inactive: [1] | [2] | [3] | [4]

C=CCOc1nc(OCC=C)nc(OCC=C)n1
active: [3] 61.4 µM | [4] 14.9 µM
inactive: [1] | [2]

OC1C(O)C(O)C(O)C(O)C1O (centres undefined)
inactive: [1] | [2] | [3] | [4]

CC(CCO)CCCC(C)(C)O (centres undefined)
inactive: [1] | [2] | [3] | [4] | [6]

O=C(O)c1cccc([N+](=O)[O-])c1
not listed: [7] | [8] | [9]
inactive: all other assays above

CCC/C=C/C=O
active: [3] 27.7 µM
inactive: [1] | [2] | [4]

O=C(Nc1ccccc1)c1cc([N+](=O)[O-])ccc1Cl
active: [3] 19.8 µM | [4] 3.82 µM
inactive: [1] | [2] | [5] | [6]

CCCCCCC#CC(=O)OC
inactive: [1] | [2] | [4] | [5]
active: [3] 5.61 µM

CCCCCOC(=O)CCC
not listed: [8] | [9]
inactive: all other assays above

Cc1ccc(C(=O)c2cc(O)c(O)c([N+](=O)[O-])c2)cc1
active: [3] 17.5 µM
inactive: [1] | [2] | [4]

CCCCCCCCCCCCN(CCCCCCCCCCCC)CCCCCCCCCCCC
inactive: [1] | [2] | [3] | [4] | [5]

O=C(Oc1ccccc1)c1ccc(O)cc1
inactive: [1] | [2] | [3] | [4] | [5]

CCCCCCCCCCC(CO)CCCCCCCC (centres undefined)
inactive: [1] | [2] | [3] | [4] | [5]

CC(C)c1cccc(O)c1
inactive: [1] | [2] | [3] | [4]

CCC(=O)OCCC(C)CCC=C(C)C (centres undefined)
inactive: [1] | [2] | [3] | [4]

Nc1cc(Cl)c(O)c(Cl)c1
inactive: [1] | [2] | [4] | [5]
active: [3] 30 µM

CCCCCCOC(=O)CC
inactive: [1] | [2] | [3] | [4] | [5]

CCCCCCCCCCCCSC
inactive: [1] | [2] | [3] | [4]

CC(CCO)CCc1ccccc1 (centres undefined)
inactive: [1] | [2] | [3]
active: [4] 48.2 µM

O=Nc1ccc(Nc2ccccc2)cc1
active: [3] 26.6 µM | [6] 40.4 µM
inactive: [1] | [2] | [4] | [5]

COc1cc(C)cc(O)c1
not listed: [7] | [8] | [9]
inactive: all other assays above

C=CC(=O)OCC(O)COc1ccccc1 (centres undefined)
active: [1] 17.3 µM | [3] 3.66 µM | [4] 61 µM
inactive: [2] | [6]

CCC(=O)/C=C/C1C(C)=CCCC1(C)C (centres undefined)
inactive: [1] | [2]
active: [3] 21.4 µM | [4] 3.77 µM

OC[C@H]1O[C@H](O[C@]2(CCl)O[C@H](CCl)[C@@H](O)[C@@H]2O)[C@H](O)[C@@H](O)[C@H]1Cl
inactive: [1] | [8] | [9] | [4]

CCC(C(=O)NC(N)=O)c1ccccc1 (centres undefined)
inactive: [1] | [2] | [4]
